Measurements from the supplement of paper PMC9135407.
Several values for one entry are separate records, joined by “and”; a condition that tells them apart may be missing. Equal entries are not always repeated. Structures can show the parent of a compound that is named as a salt. Hit rate of the full screen: of about 5,800 compounds, about 620 (11%) showed activity. For the sample, actives were picked, then their nearest neighbours and some compounds at random. Unmarked numbers belong to inactive results.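 The calls were made as follows: active = score above a cut-off or among the top three wells of a plate; in these data no inactive exceeds 0.85.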

Tested on: primary human hepatic stellate cells (donor 1)
Assay: scaled lipid accumulation score (0 = DMSO-like, 1 = nortriptyline-like); higher = stronger HSC inactivation (lipid re-accumulation), active = hit call of the paper
Conditions: 48 h
[1] = library stock concentration: 10 mM
[2] = library stock concentration: 1 mM
[3] = library stock concentration: 3.33 mM
[4] = library stock concentration: 80 uM
[5] = library stock concentration: 400 uM
[6] = library stock concentration: 2 mM
[7] = library stock concentration: 5.9 mM

Cc1onc(O)c1C[C@H](N)C(=O)O
scaled lipid accumulation score [1]: ≤ 0

CCCCC/C=C\C/C=C\C/C=C\C/C=C\CCCC(=O)Nc1ccc([N+](=O)[O-])cc1 [Arachidonoyl p-Nitroaniline]
scaled lipid accumulation score [2]: ≤ 0

c1cc2ccc(N3CCNCC3)cc2cn1 [7-piperazin-1-yl-Isoquinoline (hydrochloride)]
scaled lipid accumulation score [2]: ≤ 0

CCN1CCN(C(=O)Cc2ccc(Nc3ncc(F)c(Nc4ccc(C(=O)Nc5ccccc5Cl)cc4)n3)cc2)CC1 [Aurora A Inhibitor I] [listing 1 of 2 here]
scaled lipid accumulation score [3]: 0.402

CCN1CCN(C(=O)Cc2ccc(Nc3ncc(F)c(Nc4ccc(C(=O)Nc5ccccc5Cl)cc4)n3)cc2)CC1
scaled lipid accumulation score [4]: ≤ 0
scaled lipid accumulation score [5]: ≤ 0
scaled lipid accumulation score [6]: 0.676
scaled lipid accumulation score [1]: 0.801

CCN1CCN(C(=O)Cc2ccc(Nc3ncc(F)c(Nc4ccc(C(=O)Nc5ccccc5Cl)cc4)n3)cc2)CC1 [Aurora A Inhibitor I] [listing 2 of 2 here]
scaled lipid accumulation score [1]: 1.24 (active)

NC(Cn1oc(=O)[nH]c1=O)C(=O)O (single isomer, unassigned; (+)) [(+)-Quisqualic acid]
scaled lipid accumulation score [1]: ≤ 0

CN1CC(CNC(=O)OCc2ccccc2)C[C@H]2c3cccc4c3c(cn4C)CC21 (stereo not given in full) [Metergoline]
scaled lipid accumulation score [1]: 1.05 (active)

CN1C[C@H](CNC(=O)OCc2ccccc2)C[C@@H]2c3cccc4c3c(cn4C)C[C@H]21 [Metergoline] [listing 1 of 3 here]
scaled lipid accumulation score: 1.06 (active)

CC[C@@H](CO)NC(=O)[C@@H]1C=C2c3cccc4c3c(cn4C)C[C@H]2N(C)C1 [Methysergide]
scaled lipid accumulation score (library stock concentration: 5.7 mM): ≤ 0

CN1C[C@H](CNC(=O)OCc2ccccc2)C[C@@H]2c3cccc4c3c(cn4C)C[C@H]21 [Metergoline] [listing 2 of 3 here]
scaled lipid accumulation score [1]: 0.893 (active)

CO[C@]12C[C@@H](COC(=O)c3cncc(Br)c3)CN(C)[C@@H]1Cc1cn(C)c3cccc2c13 [Nicergoline]
scaled lipid accumulation score: ≤ 0
scaled lipid accumulation score [1]: 0.682 and 0.399

CN1C[C@H](CNC(=O)OCc2ccccc2)C[C@@H]2c3cccc4c3c(cn4C)C[C@H]21 [Metergoline] [listing 3 of 3 here]
scaled lipid accumulation score [1]: 0.653

CC[C@@H](CO)NC(=O)[C@@H]1C=C2c3cccc4c3c(cn4C)C[C@H]2N(C)C1 [Methysergide maleate]
scaled lipid accumulation score [1]: 0.458 and 0.048

CCOC(=O)CN1C(=O)CC(C[C@@H](O)C2C[C@@H](C)C[C@H](C)C2=O)CC1=O (stereo not given in full) [Cycloheximide-N-ethylethanoate]
scaled lipid accumulation score (library stock concentration: 13.6 mM): ≤ -0.021

Cc1cc([C@@H]2CCCN2C)on1 [ABT-418 hydrochloride]
scaled lipid accumulation score [1]: ≤ 0

CCOc1ccccc1-n1c(C(C)N2CCN(C(=O)COc3ccc(Cl)cc3)CC2)nc2ccccc2c1=O (stereo not given) [Erastin]
scaled lipid accumulation score [3]: ≤ -0.009
scaled lipid accumulation score [1]: 0.473

C[N+]1(C)CCc2cc3c(cc2C1C1OC(=O)c2c1ccc1c2OCO1)OCO3 (single isomer, unassigned; (-)) [(-)-Bicuculline methobromide]
scaled lipid accumulation score [1]: ≤ 0

O=C(O)/C=C/CO [trans-4-Hydroxycrotonic acid]
scaled lipid accumulation score [1]: 0.003

CCCCCCCC/C=C\CCCCCCCC(=O)Nc1ccccc1 [Oleyl Anilide]
scaled lipid accumulation score [2]: 0.024

CS(=O)(=O)Nc1ccc(Cc2noc(-c3ccc4[nH]cc(CCN)c4c3)n2)cc1
scaled lipid accumulation score [1]: ≤ 0

COc1ccc(CCN2CCC(Nc3nc4ccccc4n3Cc3ccc(F)cc3)CC2)cc1 [Astemizole] [listing 1 of 3 here]
scaled lipid accumulation score: 1 (active)

COc1ccc(CCN2CCC(Nc3nc4ccccc4n3Cc3ccc(F)cc3)CC2)cc1 [Astemizole] [listing 2 of 3 here]
scaled lipid accumulation score (library stock concentration: 4.4 mM): 0.824 and 0.409
scaled lipid accumulation score [1]: 0.475

COc1ccc(C(=O)c2c(C)n(CCN3CCOCC3)c3ccccc23)cc1 [Pravadoline]
scaled lipid accumulation score (library stock concentration: 5.3 mM): ≤ -0.006

COc1ccc(CCN2CCC(Nc3nc4ccccc4n3Cc3ccc(F)cc3)CC2)cc1 [Astemizole] [listing 3 of 3 here]
scaled lipid accumulation score [1]: 0.907 (active)

CC(=O)N[C@H]1[C@@H](O[C@@H]2O[C@H](CC(O)[C@H]3O[C@@H](n4ccc(=O)[nH]c4=O)[C@H](O)[C@@H]3O)[C@H](O)[C@H](O)[C@H]2NC(=O)/C=C/CC(C)C)O[C@H](CO)[C@@H](N)[C@@H]1O (stereo not given in full) [Tunicamycin]
scaled lipid accumulation score (library stock concentration: 7 mM): 0.058

CN1CC[C@@]2(C)c3cc(OC(=O)Nc4ccccc4)ccc3N(C)[C@@H]12 [Phenserine]
scaled lipid accumulation score [1]: 0.339

NCCc1ccccn1
scaled lipid accumulation score [1]: ≤ 0

CCCCCCC(=O)CCCCCC/C=C/C[C@@H](O)[C@H](O)[C@@](N)(CO)C(=O)O [Myriocin]
scaled lipid accumulation score [2]: 0.023

O[C@H]1[C@H]2[C@H](O)CCCN2C[C@H]1O [swainsonine]
scaled lipid accumulation score (library stock concentration: 28.9 mM): 0.01

Cl.Clc1ccc(N2CCN(Cc3c[nH]c4ncccc34)CC2)cc1 [L-745,870 hydrochloride]
scaled lipid accumulation score [1]: 0.902 (active)

Clc1ccc(N2CCN(Cc3c[nH]c4ncccc34)CC2)cc1 [L-745,870 trihydrochloride]
scaled lipid accumulation score [1]: 0.37

CC1=CC(=O)C2=C(C)C[C@H](O)[C@@H]3[C@H](OC(=O)[C@H]3C)[C@H]12 [Austricine hydrate]
scaled lipid accumulation score: ≤ 0

CCCCC[C@@H](/C=C/C=C\CCCCCCCC(=O)O)OO
scaled lipid accumulation score (library stock concentration: 100 uM): ≤ -0.021

CO[C@@H]1C=C2CCN(C)[C@@H]2C2c3cc4c(cc3C(=O)OC21)OCO4 (stereo not given in full) [Ungerine nitrate]
scaled lipid accumulation score: ≤ 0

CCCCCCC(=O)O[C@H]1CC[C@H]2[C@@H]3CC(=O)C4=CC(=O)CC[C@]4(C)[C@H]3CC[C@]12C [6-keto Testosterone Enanthate]
scaled lipid accumulation score [2]: 0.048

O=C1Nc2ccc(Cl)cc2C(c2ccccc2Cl)=NC1O (stereo not given) [Lorazepam]
scaled lipid accumulation score [1]: ≤ 0

Cl.Oc1ccc2c3c1O[C@H]1c4[nH]c5ccccc5c4C[C@@]4(O)C(C2)N(CC2CC2)CCC314 (stereo not given in full) [Naltrindole hydrochloride]
scaled lipid accumulation score [1]: 1.1 (active)

Oc1ccc2c3c1O[C@H]1c4[nH]c5c(c4C[C@@]4(O)[C@@H](C2)N(CC2CC2)CC[C@]314)C[C@@]1(O)[C@H]2Cc3ccc(O)c4c3[C@@]1(CCN2CC1CC1)[C@H]5O4 [nor-Binaltorphimine dihydrochloride]
scaled lipid accumulation score [1]: ≤ -0.055 and ≤ 0

Cl.Oc1ccc2c3c1O[C@H]1c4[nH]c5ccccc5c4C[C@@]4(O)C(C2)N(CC2CC2)CC[C@]314 [Naltrindole hydrochloride]
scaled lipid accumulation score [1]: 1.33 (active)

O=C1/C(=C/c2ccccc2)C[C@@]2(O)[C@H]3Cc4ccc(O)c5c4[C@@]2(CCN3CC2CC2)[C@H]1O5 [BNTX maleate salt hydrate]
scaled lipid accumulation score [1]: ≤ -0.006

C=C(C)CN1CC[C@@]23c4c5ccc(O)c4O[C@H]2c2[nH]c4ccccc4c2C[C@]3(O)C1C5 [SDM25N hydrochloride]
scaled lipid accumulation score [1]: 0.625

O=C1CC[C@@]2(O)[C@H]3Cc4ccc(O)c5c4[C@@]2(CCN3CC2CC2)[C@H]1O5 [Naltrexone HCl]
scaled lipid accumulation score [3]: ≤ 0
scaled lipid accumulation score [7]: ≤ -0.006
scaled lipid accumulation score [1]: 0.025

O=C(O)/C=C\C(=O)O.O=C1/C(=C/c2ccccc2)C[C@@]2(O)C3Cc4ccc(O)c5c4[C@@]2(CCN3CC2CC2)[C@H]1O5 [BNTX maleate]
scaled lipid accumulation score [1]: 0.851 (active)

O=C1CC[C@@]2(O)[C@H]3Cc4ccc(O)c5c4[C@@]2(CCN3CC2CC2)[C@H]1O5 [Naltrexone hydrochloride]
scaled lipid accumulation score [7]: 0.019
scaled lipid accumulation score [1]: ≤ -0.045 and ≤ -0.027

Oc1ccc2c3c1O[C@H]1c4[nH]c5ccccc5c4C[C@@]4(O)[C@@H](C2)N(CC2CC2)CC[C@]314 [Naltrindole HCl]
scaled lipid accumulation score (library stock concentration: 4.8 mM): 0.264

Oc1ccc2c3c1O[C@H]1c4[nH]c5ccccc5c4C[C@@]4(O)[C@@H](C2)N(CC2CC2)CC[C@]314 [Naltrindole]
scaled lipid accumulation score [1]: 0.713

O=C1CC[C@@]2(O)[C@H]3Cc4ccc(O)c5c4[C@@]2(CCN3CC2CC2)[C@H]1O5 [Naltrexone hydrochloride dihydrate]
scaled lipid accumulation score: ≤ 0

CCCCCCC(C)(C)c1ccc([C@@H]2C[C@H](O)CC[C@H]2CCCO)c(O)c1
scaled lipid accumulation score [2]: 0.004

CN/C(=N\S(=O)(=O)c1ccc(Cl)cc1)N1C[C@H](c2ccccc2)C(c2ccc(Cl)cc2)=N1
scaled lipid accumulation score [2]: ≤ 0

COC[C@H]1OC(=O)c2coc3c2[C@@]1(C)C1=C(C3=O)[C@@H]2CCC(=O)[C@@]2(C)C[C@H]1OC(C)=O [Wortmannin]
scaled lipid accumulation score [3]: ≤ 0
scaled lipid accumulation score [1]: ≤ 0

CCOC(=O)c1ncn2c1CN(C)C(=O)c1cc(N=[N+]=[N-])ccc1-2
scaled lipid accumulation score [1]: ≤ -0.001

CC1=CCCC2C1(C)CCC(C)C2(C)CC/C(C)=C/Cn1c[n+](C)c2c(N)ncnc21 (stereo not given) [Agelasine (stereochemistry of diterpene unknown)]
scaled lipid accumulation score [1]: 0.317

COc1ccc(N(C(=O)Oc2c(C)cccc2C)c2ccnc(Nc3ccc(N4CCN(C)CC4)cc3)n2)c(OC)c1
scaled lipid accumulation score [4]: 0.038
scaled lipid accumulation score [5]: 0.193
scaled lipid accumulation score [6]: ≤ 0
scaled lipid accumulation score [3]: 0.656
scaled lipid accumulation score [1]: 0.815 and 0.679

COc1ccc(-n2nc(C(F)(F)F)cc2-c2ccc(Cl)cc2)cc1
scaled lipid accumulation score [1]: 0.006

COc1ccc(/C=C/C(=O)CC(=O)/C=C/c2ccc(OC)c(OC)c2)cc1OC [Dimethoxycurcumin]
scaled lipid accumulation score [2]: ≤ 0
